For 34 molecules, normalised cell viability results are on record in the supplement of paper PMC6609913.

Structures can show the parent of a compound that is named as a salt. ± gives the standard deviation of the averaged measurements. In all, about 1,300 compounds were measured (“normalised cell viability”: median about 1, lowest 2% from about 0.15 on). What follows is part of a selection rich in the lowest values, with near analogues and random picks from the rest.

For the assay, the system named is V-C8 + BRCA2 (BRCA2-proficient hamster cells). Nature of the assay: normalised cell viability (fraction of plate median); higher = more viable cells (less toxic). To be noted: 5 µM. The procedure, abridged: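 Hamster V-C8 cells lacking BRCA2 and V-C8 cells with BRCA2 restored were seeded in 96-well plates. Library drugs (10 mM DMSO stocks) were added 24 h later at 5 μM in 100 μl medium, next to DMSO control wells, for 3 days (screen 1) or 6 days (screen 2). Cell viability was read by resazurin assay, median-plate normalised (modified robust per cent of sample), and triplicate wells were averaged.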

For `COc1nc(C)nc(Cl)c1NC1=NCCN1` [Moxonidine], the normalised cell viability was 1.014 ± 0.0037 (treatment time: 3 days) and 0.9963 ± 0.0028 (treatment time: 6 days).
In the case of `Clc1cc(Cl)c(OCC#CI)cc1Cl` [Haloprogin], the normalised cell viability was 0.278 ± 0.01 (treatment time: 3 days) and 0.247 ± 0.048 (treatment time: 6 days).
On to `CCN(CC)CCCC(C)Nc1ccnc2cc(Cl)ccc12` (stereo not drawn) [Chloroquine diphosphate], for which the normalised cell viability reads like this: (treatment time: 3 days) 0.852 ± 0.023; (treatment time: 6 days) 0.938 ± 0.082.
On the same counts, the results for `C[C@@H]1CCC[C@H](C)N1NC(=O)c1ccc(Cl)c(S(N)(=O)=O)c1` [Clopamide] are 1.22 ± 0.11 and 0.9899 ± 0.0083.
Turning to `CCN(CC)CCc1nc(-c2ccccc2)no1` [Oxalamine citrate salt], the normalised cell viability by setting is: (treatment time: 3 days) 1 ± 0.018; (treatment time: 6 days) 1.01 ± 0.03.
On the same counts, the results for `Clc1ccc(CO/N=C(\Cn2ccnc2)c2ccc(Cl)cc2Cl)c(Cl)c1` [Oxiconazole Nitrate] are 1.07 ± 0.16 and 0.675 ± 0.12.
On the same counts, the results for `CS(=O)(=O)c1ccc([C@@H](O)[C@@H](CO)NC(=O)C(Cl)Cl)cc1` [Thiamphenicol] are 0.9701 ± 0.0087 and 0.927 ± 0.02.
For `CN1[C@@H]2CC[C@H]1C[C@@H](OC(=O)c1c[nH]c3ccccc13)C2` [Tropisetron HCl], the normalised cell viability by setting is: (treatment time: 3 days) 1.05 ± 0.12; (treatment time: 6 days) 1.24 ± 0.074.
On the same counts, the results for `CO/N=C(\C(=O)N[C@@H]1C(=O)N2C(C(=O)O)=C(C[N+]3(C)CCCC3)CS[C@H]12)c1csc(N)n1` [Cefepime hydrochloride] are 0.933 ± 0.092 and 0.888 ± 0.098.
As for `CCCCN1CCCCC1C(=O)Nc1c(C)cccc1C` (stereo not drawn) [Bupivacaine hydrochloride], the normalised cell viability by setting is: (treatment time: 3 days) 0.962 ± 0.049; (treatment time: 6 days) 1.03 ± 0.038.
In the case of `O=C(NCC1CCCCN1)c1cc(OCC(F)(F)F)ccc1OCC(F)(F)F` (stereo not drawn) [Flecainide acetate], the normalised cell viability is, setting by setting: (treatment time: 3 days) 1.12 ± 0.066; (treatment time: 6 days) 1.02 ± 0.12.
For `CCOC(=O)c1ccc(N)cc1` [Benzocaine], the normalised cell viability reads like this: (treatment time: 3 days) 0.871 ± 0.023; (treatment time: 6 days) 0.9583 ± 0.0066.
On the same counts, the results for `COc1cc2c(cc1OC)C(=O)C(CC1CCN(Cc3ccccc3)CC1)C2` (stereo not drawn) [Donepezil hydrochloride] are 1.007 ± 0.0092 and 1.05 ± 0.074.
On the same counts, the results for `O=C(O)c1ccccc1OP(=O)(O)O` [Fosfosal] are 0.966 ± 0.055 and 1.06 ± 0.1.
On the same counts, the results for `Nc1ccn([C@@H]2O[C@H](CO)[C@@H](O)C2(F)F)c(=O)n1` [Gemcitabine] are 0.212 ± 0.014 and 0.183 ± 0.0099.
Turning to `C=C(NC(=O)C(=C)NC(=O)c1csc(C2=N[C@@H]3c4csc(n4)[C@H]4NC(=O)c5csc(n5)[C@H]([C@](C)(O)[C@@H](C)O)NC(=O)[C@H]5CSC(=N5)/C(=C/C)NC(=O)[C@H]([C@@H](C)O)NC(=O)c5csc(n5)[C@]3(CC2)NC(=O)[C@H](C)NC(=O)C(=C)NC(=O)[C@H](C)NC(=O)[C@H]([C@@H](C)CC)N[C@@H]2C=Cc3c([C@H](C)O)cc(nc3[C@H]2O)C(=O)O[C@@H]4C)n1)C(N)=O` [Thiostrepton], the normalised cell viability is, setting by setting: (treatment time: 3 days) 0.135 ± 0.0082; (treatment time: 6 days) 0.126 ± 0.013.
On the same counts, the results for `CCN(Cc1ccncc1)C(=O)C(CO)c1ccccc1` (stereo not drawn) [Tropicamide] are 1.065 ± 0.0083 and 1.01 ± 0.043.
On the same counts, the results for `CCOC(=O)[C@H](CCc1ccccc1)N[C@H]1CCc2ccccc2N(CC(=O)O)C1=O` [Benazepril HCl] are 1.03 ± 0.018 and 1.07 ± 0.029.
On the same counts, the results for `CCN(CC)CCOc1ccc(C(=C(Cl)c2ccccc2)c2ccccc2)cc1` [Clomiphene citrate (Z,E)] are 0.124 ± 0.0093 and 0.128 ± 0.013.
In the case of `O=C(CCCCC(=O)Nc1c(I)cc(I)c(C(=O)O)c1I)Nc1c(I)cc(I)c(C(=O)O)c1I` [Iodipamide], the normalised cell viability runs as follows: (treatment time: 3 days) 1.07 ± 0.05; (treatment time: 6 days) 1.02 ± 0.06.
`CC(C)Cn1cnc2c(N)nc3ccccc3c21` [Imiquimod]: the normalised cell viability was 1.02 ± 0.042 (treatment time: 3 days) and 1.019 ± 0.0077 (treatment time: 6 days).
Consider `CCN(CCO)CCCC(C)Nc1ccnc2cc(Cl)ccc12` (stereo not drawn) [Hydroxychloroquine sulfate], for which the normalised cell viability (treatment time: 3 days) was determined as 0.606 ± 0.024 and the normalised cell viability (treatment time: 6 days) stood at 0.666 ± 0.032.
As to `O=C(OCCOCCO)c1ccccc1Nc1cccc(C(F)(F)F)c1` [Etofenamate], the normalised cell viability was found to be 0.988 ± 0.045 (treatment time: 3 days) and 0.987 ± 0.061 (treatment time: 6 days).
On the same counts, the results for `Cc1onc(-c2c(F)cccc2Cl)c1C(=O)N[C@@H]1C(=O)N2[C@@H]1SC(C)(C)[C@@H]2C(=O)O` [Flucloxacillin sodium] are 1.02 ± 0.065 and 0.984 ± 0.016.
On the same counts, the results for `Cc1nnc(SCC2=C(C(=O)O)N3C(=O)[C@@H](NC(=O)Cn4cnnn4)[C@H]3SC2)s1` [Cefazolin sodium salt] are 1.1 ± 0.034 and 1.01 ± 0.12.
For `OC(CCCN1CCCCC1)(c1ccccc1)c1ccccc1` [Diphenidol hydrochloride], the normalised cell viability is, setting by setting: (treatment time: 3 days) 1.08 ± 0.066; (treatment time: 6 days) 1.05 ± 0.025.
On the same counts, the results for `NS(=O)(=O)c1cc2c(cc1C(F)(F)F)NC(Cc1ccccc1)NS2(=O)=O` (stereo not drawn) [Bendroflumethiazide] are 0.992 ± 0.096 and 1.03 ± 0.032.
As to `Clc1ccc(C(c2ccccc2Cl)C(Cl)Cl)cc1` (stereo not drawn) [Mitotane], the normalised cell viability was determined as 1.02 ± 0.035 (treatment time: 3 days) and 1.01 ± 0.076 (treatment time: 6 days).
On the same counts, the results for `CC1(C)S[C@@H]2[C@H](NC(=O)[C@H](C(=O)O)c3ccsc3)C(=O)N2[C@H]1C(=O)O` [Ticarcillin sodium] are 1.02 ± 0.021 and 1.04 ± 0.097.
On the same counts, the results for `C[C@@H]1NC(=O)NC1=O` [Methylhydantoin-5-(L)] are 0.988 ± 0.053 and 1.07 ± 0.046.
On the same counts, the results for `NS(=O)(=O)c1cc(C2(O)NC(=O)c3ccccc32)ccc1Cl` (stereo not drawn) [Chlorthalidone] are 1.1 ± 0.018 and 1.03 ± 0.079.
In the case of `C[C@H]1O[C@H](O[C@H]2[C@H](O)[C@@H](O)[C@@H](O[C@H]3[C@H](O)[C@@H](O)C(O)O[C@@H]3CO)O[C@@H]2CO)[C@H](O)[C@@H](O)[C@@H]1N[C@H]1C=C(CO)[C@@H](O)[C@H](O)[C@H]1O` (stereo partly drawn) [Acarbose], the normalised cell viability is, setting by setting: (treatment time: 3 days) 0.928 ± 0.072; (treatment time: 6 days) 1.03 ± 0.056.
On the same counts, the results for `O=C(O)CCC(=O)Nc1ccc(S(=O)(=O)Nc2nccs2)cc1` [Succinylsulfathiazole] are 0.979 ± 0.083 and 1.04 ± 0.04.
Regarding `C[C@H]1O[C@@H](O[C@H]2[C@@H](O)C[C@H](O[C@H]3[C@@H](O)C[C@H](O[C@H]4CC[C@@]5(C)[C@H](CC[C@@H]6[C@@H]5C[C@@H](O)[C@]5(C)[C@@H](C7=CC(=O)OC7)CC[C@]65O)C4)O[C@@H]3C)O[C@@H]2C)C[C@H](O)[C@@H]1O` [Digoxin], the normalised cell viability worked out at 1.06 ± 0.036 (treatment time: 3 days) and 1.07 ± 0.13 (treatment time: 6 days).
